From PubChem BioAssay AID493168 (National Center for Advancing Translational Sciences (NCATS), 2011)
Results filed as inconclusive are left out. Unmarked numbers belong to inactive results. Activity calls are given as the source filed them. Calls come from the whole dose curve; as a rule, active = well fitted inhibition curve with a large enough effect; inconclusive = small, poorly fitted or top-dose-only effect, or effect the other way; inactive = flat fitted curve, though single readings scatter.

Each compound was assayed against Ubiquitin carboxyl-terminal hydrolase 2 (Homo sapiens) (UniProt O75604) (assay: Confirmation Assay for Inhibitors of Ubiquitin-specific Protease USP2a Using CHOP2 as the Reporter). Conditions: USP2 core, Ub-CHOP2 coupled reporter fluorescence; series mostly up to 38.3 µM; activity change, negative = inhibition: at the top concentration.
Procedure, shortened: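 USP2 core (10 nM final) was preincubated with compound for 30 min at RT in Tris-HCl pH 8.0, CaCl2, beta-mercaptoethanol, CHAPS. Ub-CHOP2 and reporter substrate (25 nM final each) were added, and fluorescence (Ex 485/Em 531 nm) was read after 60 min.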
Note: nearly all actives have a fitted effect of over 55% in size.
Potency is the fitted concentration of half-maximal effect.
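Throughout, for activity change, negative = inhibition: plate controls were DMSO wells for no effect and full inhibition by NEM control for full effect.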

Chain of Ubiquitin carboxyl-terminal hydrolase 2 (Homo sapiens) (O75604 whole entry, looked up): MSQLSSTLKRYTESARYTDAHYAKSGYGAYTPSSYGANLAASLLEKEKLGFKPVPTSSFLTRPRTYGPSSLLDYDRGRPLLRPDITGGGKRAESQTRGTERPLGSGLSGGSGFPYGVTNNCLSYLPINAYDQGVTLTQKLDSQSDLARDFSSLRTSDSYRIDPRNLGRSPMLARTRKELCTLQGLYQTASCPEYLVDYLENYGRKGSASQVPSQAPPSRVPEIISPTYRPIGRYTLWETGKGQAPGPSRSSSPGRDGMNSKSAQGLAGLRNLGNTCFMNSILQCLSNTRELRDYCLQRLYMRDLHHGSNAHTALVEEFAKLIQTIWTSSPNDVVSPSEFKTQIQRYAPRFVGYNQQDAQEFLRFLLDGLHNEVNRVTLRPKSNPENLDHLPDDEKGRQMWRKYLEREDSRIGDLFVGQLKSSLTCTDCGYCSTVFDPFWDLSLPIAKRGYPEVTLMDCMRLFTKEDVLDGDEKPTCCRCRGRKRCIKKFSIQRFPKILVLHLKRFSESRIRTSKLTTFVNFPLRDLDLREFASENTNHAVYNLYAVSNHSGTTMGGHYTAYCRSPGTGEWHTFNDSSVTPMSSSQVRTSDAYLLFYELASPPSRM

Compound	activity change, negative = inhibition [%]	Potency
CCNC1=C(Cl)C(=O)c2ccccc2C1=O	1.23	
Cc1ccc(NC(=O)CCC(=O)OC(C)C(=O)c2ccccc2)cc1 (stereo not given)	1.96	
O=C(CSCc1cnn(-c2ccccc2)c1-n1cccc1)NCC1CCCO1 (stereo not given)	1.16	
C(=N\N(c1ccccc1)c1ccccc1)/c1ccccn1	3.64	
CSCC[C@H](NC(=O)C1CCN(S(=O)(=O)c2ccc(C)cc2)CC1)C(=O)NCc1ccco1	-3.41	
Cc1cc(Cl)ccc1NC(=S)NCCCN1CCCC1=O	-2.55	
COCCn1nnnc1CN(CCc1ccccc1)Cc1cc2ccc(C)cc2[nH]c1=O	0.728	
CC(=O)c1ccc2c(c1)C1C=CCC1C(C(=O)O)N2 (stereo not given)		11.7 µM (active)
Nc1nc(NCCO)nc(NCC2CCCO2)c1[N+](=O)[O-] (stereo not given)	3.3	
NC(=O)c1ncc(C(F)(F)F)cc1Oc1cccc(F)c1	1.98	
COc1ccc(CCN2CC(C#N)=C3c4cc(OC)c(OC)cc4CCN3C2)cc1OC	-0.858	
O=C1c2ccccc2C(=O)N1CCCCn1c(=O)oc2ccccc21	-0.817	
COc1ccc(-n2c(SCC(=O)N3CCN(c4ccccc4)CC3)nc3c(c2=O)SCC3)cc1	-6.88	
CC1=C(C(=O)OC(C)C)C(C)C(C(=O)OC(C)C)=C(C)N1	0.166	
O=C(Nc1ccc(N2CCCC2)cc1)c1ccc(Br)cc1		16.5 µM (active)
CCOC(=O)N1CCN(C(=O)CN(c2ccc(Oc3ccccc3)cc2)S(C)(=O)=O)CC1	-1.27	
CCCOc1ccc(N2C(=O)CC(NCCc3ccc(S(N)(=O)=O)cc3)C2=O)cc1 (stereo not given)	0.466	
O=C(Nc1nc(-c2ccco2)c(-c2ccco2)s1)C1CC(=O)N(c2ccc3c(c2)OCCO3)C1 (stereo not given)		10.4 µM (active)
Cc1cc(C)c2c(N=CN(C)C)c(C(=O)N3CCN(c4ncccn4)CC3)sc2n1	-1.59	
Cc1ccccc1[C@@H]1C(C#N)=C(N)S[C@H]1C(=O)c1ccccc1	-2.6	

Compound	activity change, negative = inhibition [%]	Potency
Cc1ccc(C(=O)N(c2c(C)n(C)n(-c3ccccc3)c2=O)C(C)C)cc1	-2.93	
CCN(Cc1ccncc1)C(=O)c1cccs1	-0.752	
COc1ccc(OCC(=O)NCCNC(=O)c2cccnc2)cc1	1.94	
CCC(C)(C)n1nnnc1C(c1ccc(C)cc1)N1CCCC1 (stereo not given)	5.39	
Cc1c(NC(=O)C2CCCN(S(=O)(=O)c3cnc[nH]3)C2)c(=O)n(-c2ccccc2)n1C (stereo not given)	4.21	
CCCCC1NC(C(=O)O)CS1 (stereo not given)	6.61	
COc1ccc2cc(CN(C(=O)Nc3ccccc3)C3CCCC3)c(=O)[nH]c2c1	-2.43	
Cc1cc2c(c(=O)n1CC1CCCO1)C(c1ccco1)C(C#N)=C(N)O2 (stereo not given)	6.21	
O=C(CNC(=O)c1ccco1)Nc1ccc(S(=O)(=O)N2CCCC2)cc1	3.54	
O=C(CSc1nc(O)cc(=O)n1-c1ccccc1)NC1CCCCC1	1.96	
COC(=O)CCC(=O)Nc1sc2c(c1C#N)CCCC2	6.97	
CCCCNc1nc2ccccc2nc1NS(=O)(=O)c1cccs1	3.77	
COc1ccc(S(=O)(=O)NCCSCc2ccco2)cc1OC	-14.5	
CCOc1ccc(S(=O)(=O)N(CC(=O)O)c2ccccc2)cc1	3.64	
CC1(C)CC(=O)C=C(NCc2cccs2)C1	-0.275	
CCN(C[C@H]1N[C@@](CC)(C(=O)OC)[C@H]2C(=O)N(Cc3ccccc3)C(=O)[C@@H]12)C(=O)Nc1ccc(C)cc1	0.513	
Cc1cccc(N2CCN(C(=O)CCc3nc4ccccc4[nH]3)CC2C)c1 (stereo not given)	2.72	
Cc1ccc(-c2ccc(CCC(=O)O)n2NC(=O)c2cccs2)cc1	-2.31	
FC(F)Sc1ccc(NC(=S)NC2CCCCC2)cc1	2.42	
O=C(CCN1C(=O)/C(=C\c2ccco2)SC1=S)Nc1ccc(C(=O)O)c(O)c1		13.1 µM (active)
